# This excerpt belongs to a sample that is enriched for hits.
# KDM5B inhibitor: KDM5B demethylase inhibition. Q9UGL1. AID 1347165. KDM5B demethylase, FDH-coupled NADH fluorescence (FDH is formaldehyde dehydrogenase). hit rate 2.6% among 220,000. Potency, µM (series often up to 57.7 µM), hits mostly inhibitors; active = well fitted inhibition curve with a large enough effect; note: 0% is about no effect; nearly all actives have a fitted effect of over 70% in size
# Target sequence (Q9UGL1 whole entry, looked up): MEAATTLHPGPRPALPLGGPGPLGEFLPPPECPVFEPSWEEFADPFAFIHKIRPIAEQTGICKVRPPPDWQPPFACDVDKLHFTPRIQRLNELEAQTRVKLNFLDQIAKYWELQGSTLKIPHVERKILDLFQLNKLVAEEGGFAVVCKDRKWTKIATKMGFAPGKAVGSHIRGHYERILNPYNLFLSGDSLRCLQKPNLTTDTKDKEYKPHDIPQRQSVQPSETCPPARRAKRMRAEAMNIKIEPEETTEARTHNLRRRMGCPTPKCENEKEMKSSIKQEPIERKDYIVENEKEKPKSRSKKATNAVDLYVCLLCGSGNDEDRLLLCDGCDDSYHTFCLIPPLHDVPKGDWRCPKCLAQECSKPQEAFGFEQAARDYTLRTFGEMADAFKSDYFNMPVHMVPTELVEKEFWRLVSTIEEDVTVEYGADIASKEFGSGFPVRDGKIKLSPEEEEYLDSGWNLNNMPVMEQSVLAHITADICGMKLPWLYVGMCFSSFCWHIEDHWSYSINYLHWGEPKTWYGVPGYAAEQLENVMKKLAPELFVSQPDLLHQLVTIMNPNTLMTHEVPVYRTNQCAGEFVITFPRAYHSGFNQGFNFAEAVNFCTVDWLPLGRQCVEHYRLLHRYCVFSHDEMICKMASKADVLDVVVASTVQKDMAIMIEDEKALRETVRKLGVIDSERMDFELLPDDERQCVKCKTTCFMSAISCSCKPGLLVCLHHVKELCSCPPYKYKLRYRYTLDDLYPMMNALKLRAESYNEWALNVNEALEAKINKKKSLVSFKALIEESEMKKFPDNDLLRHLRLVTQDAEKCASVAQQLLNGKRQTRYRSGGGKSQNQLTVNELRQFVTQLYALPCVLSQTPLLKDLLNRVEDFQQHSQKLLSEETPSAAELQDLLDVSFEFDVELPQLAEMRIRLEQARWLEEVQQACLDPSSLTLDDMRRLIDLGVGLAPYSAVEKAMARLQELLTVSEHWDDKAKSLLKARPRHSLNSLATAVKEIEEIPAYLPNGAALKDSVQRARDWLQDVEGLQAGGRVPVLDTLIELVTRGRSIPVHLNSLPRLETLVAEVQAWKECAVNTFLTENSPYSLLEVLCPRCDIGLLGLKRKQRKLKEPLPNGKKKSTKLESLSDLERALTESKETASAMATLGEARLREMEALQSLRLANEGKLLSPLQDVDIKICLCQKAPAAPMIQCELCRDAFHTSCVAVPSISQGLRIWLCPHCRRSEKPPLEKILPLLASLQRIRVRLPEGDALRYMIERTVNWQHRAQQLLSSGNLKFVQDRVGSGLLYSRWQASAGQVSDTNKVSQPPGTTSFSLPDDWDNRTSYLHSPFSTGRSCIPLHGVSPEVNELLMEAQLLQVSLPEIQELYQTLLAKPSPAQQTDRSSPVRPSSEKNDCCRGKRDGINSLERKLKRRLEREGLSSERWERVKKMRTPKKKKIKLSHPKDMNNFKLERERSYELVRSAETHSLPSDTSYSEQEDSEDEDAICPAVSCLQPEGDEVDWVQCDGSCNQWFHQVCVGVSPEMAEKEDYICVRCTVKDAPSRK
#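 Compound dilutions met 200 nM (final) KDM5BΔAP for 10 min at room temperature before substrate addition. The substrate mix held 12.5 µM H3K4me3 with cofactors 25 µM α-ketoglutarate and 50 µM Fe²⁺. NADH signal gain over 30 min defined activity.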
# Numbers without * were called inactive; i = inactive. Potency is the fitted concentration of half-maximal effect.
SMILES,KDM5B inhibitor
O=C(c1ccno1)N1C[C@@H]2OCC(=O)N(Cc3ccccc3)[C@@H]2C1,i
COc1ccc(-c2cc3c(=O)n(CCNC(=O)c4c(F)cccc4Cl)ccn3n2)cc1,22µM*
N#Cc1cccc(NC(=O)N[C@H]2CO[C@H]3[C@@H]2OC[C@@H]3n2nnnc2Oc2ccc(-n3cncn3)cc2)c1,i
O=C(NCc1cccs1)c1nc(-c2cccnc2)c2cnccn12,25µM*
COc1ccc(Br)cc1CSc1nnc(C)n1C1CC1,i
Cn1cc(-c2cnc(Nc3cccc(C(F)(F)F)c3)c3c2CCO3)cn1,35µM*
O=C(O)c1c[nH]c2ccccc12,i
CC1(C)CC(=O)C2=C(C1)NC(=O)CC2c1ccc(OCc2ccccc2)cc1 (stereo unspecified),i
Cc1cc(S(=O)(=O)NCC(C)O)c(C)cc1Cl (stereo unspecified),i
CCCCN1C(=O)NC(c2ccccc2OC)C2=C1COC2=O (stereo unspecified),i
CCOc1ccc(C(=O)CC2(O)C(=O)Nc3ccccc32)cc1 (stereo unspecified),i
CCc1nc2ccc(C(=O)Nc3ccccn3)cc2nc1CC,i
COc1cccc(NC(=O)c2c(C)oc3nc(C)nc(N4CCCC4)c23)c1,i
O=C(CC1CCCCC1)N1CCC2(CC1)CC(N1CCN(c3ccccn3)CC1)CCO2 (stereo unspecified),i
O=C(CCc1ncc(-c2c(F)cccc2F)o1)N1CCN(S(=O)(=O)c2cc(F)ccc2F)CC1,i
O=C(O)c1cc(-c2cccc(Cl)c2)nc2ccccc12,i
Cc1ccc(CSc2nc3nc[nH]c3c(=O)[nH]2)cc1,i
CC(C)(C)C(=O)NCCCC(=O)NCc1ccco1,i
COCCC1(C(=O)O)CCCN(CC(=O)NCCc2ccccc2)C1 (stereo unspecified),i
O=C(CCc1nnn2c1CN(C(=O)c1cccc3[nH]ccc13)CC2)N1CCCC1,28µM*
N#CC1(c2ccc(-c3cccc(CN4CCOCC4)c3)cc2)CCCC1,i
O=C(NC[C@H]1O[C@@H](CO)[C@@H](O)[C@H]1N1CCN(c2ccccn2)CC1)c1ccccc1,i
CCOc1cc(=O)n2c(c1C(=O)NCCOC)CCCCC2,i
COc1cccc(C(=O)N[C@@H]2CN(c3ccccn3)C[C@H]2CN(C)C)c1,28µM*
CCOC(=O)c1ccoc1COC(=O)c1[nH]c(C)c(C(=O)OC)c1C,i
SMILES,KDM5B inhibitor
COc1cccc(Nc2nc(-c3ccc(CC(=O)N4CCOCC4)s3)cs2)c1,i
O=C(NCC1CCCO1)c1cc(-c2ccccc2F)cc2c1OCCN2Cc1cccnc1 (stereo unspecified),20µM*
COc1cc(SC)ccc1C(=O)Nc1nnc(C(F)(F)F)s1,i
Cc1ccc(-c2cc(Nc3ccccc3C(F)(F)F)nc(C)n2)cc1,i
O=C(Cn1ccn2nc(-c3ccc(F)cc3)c(CO)c2c1=O)Nc1cccc(Br)c1,i
Cc1ccc2c(C)c(CCC(=O)Nc3cc(Cl)ccc3F)c(=O)oc2c1,i
CC(NS(=O)(=O)c1cccc2nsnc12)c1ccccc1 (stereo unspecified),i
CN(C)CCNc1oc(COc2ccccc2)nc1C#N,i
C[S+](=O)([O-])c1cccc(NC(=O)c2cnc3n2CCN(CCc2ccccc2)CC3)c1,i
COc1cc(/C=N/O)ccc1OCC(=O)Nc1c(C)cc(C)cc1C,i
O=C(O)C(=O)CCc1cccs1,i
COC(=O)c1ccccc1NC(=O)N1CCN(Cc2nc(-c3ccc(C)cc3)oc2C)CC1,i
O=C(Nc1ccc(Cl)cc1)N1CCN(c2nc3ncccc3o2)CC1,i
C[S+](=O)([O-])c1ccc(-c2cc3c(cn2)CN(CCc2ccccc2)CCN3)cc1,40µM*
Cc1cccc(CNC(=O)NCC2CCN(Cc3ccncc3)C2)c1 (stereo unspecified),14µM*
CN1CCCC2(C1)CN(C)c1ccc(C(=O)NCC3CCCCC3)cc12 (stereo unspecified),35µM*
COc1ccc(-c2cn(C)c(=O)n3cc(CN4CC[S+](=O)([O-])CC4)nc23)cc1OC,35µM*
CCOc1ccccc1CN1CCNC(=O)C1CC(=O)N(C)Cc1nonc1C (stereo unspecified),i
Cc1ccc(-c2ncc(C(=O)N(C)Cc3nc(CC(C)C)no3)c(=O)[nH]2)cc1,i
COCc1nnc(NC(=O)Cn2ccc3c(Cl)cccc32)s1,i
CCCNC(=O)N(C1CCOCC1)C1CCN(C(=O)Cc2ccccc2F)CC1,i
C1CCC(c2nc(CCOCC3CCOCC3)no2)NC1 (stereo unspecified),32µM*
COc1nccnc1NC1CCN(C(=O)Cc2cccs2)CC1,32µM*
Cc1ccc(C2(O)CCN(CC(c3ccccc3)c3ccccc3)CC2)nc1,i
Cc1nnc(NC(=O)c2cc(-c3ccccc3C)nc3ccccc23)s1,i
SMILES,KDM5B inhibitor
COc1ccc(CNc2nc(-c3ccco3)nn2C(=O)CC(C)C)cc1,i
Cc1cc2nccc(-c3ccc(F)cc3)n2n1,i
O=C(NC1CCN(c2cc(-c3cccs3)[nH]n2)C1)c1ccccc1Cl (stereo unspecified),14µM*
CCC1CCCCN1S(=O)(=O)c1cc(-c2csc(C)n2)ccc1C (stereo unspecified),i
COCCOC1CN(C2CCN(C(=O)c3nn(C)c4ccccc34)CC2)C12CCCCC2 (stereo unspecified),i
C/C(Cl)=C\Cc1c(C)nc2c(C)cccc2c1Cl,i
Cc1cc(C)c(CNC(=O)c2cc(-c3ccccc3O)cc3c2OCCN3C)c(=O)[nH]1,35µM*
CCOc1ccc(NC(=O)Cn2ncn3nc(-c4cc(C)ccc4C)cc3c2=O)cc1,i
CCCCOCCCNC(=O)Cn1nc(C)c2ccccc2c1=O,i
COCCNC(=O)c1ccc2c(c1)N(C)C(CC(=O)N(C)CC(C)C)CO2 (stereo unspecified),32µM*
O=C(Nc1ccc(-c2nnc3n2CCCC3)cc1)c1ccc(F)cc1,i
CCCCOC(=O)C(C)Oc1ccc2c(=O)c(-c3ccccc3OC)coc2c1 (stereo unspecified),i
CC(C)NC(=O)c1cnc2c(c1)N(C(=O)Cc1cccc(C(F)(F)F)c1)CCC2,i
CCc1ccc(C(=O)NCCOC)cc1,i
Cc1cccc(C)c1NC(=O)CN1CCN(Cc2csc(-c3cccc(Br)c3)n2)CC1,i
COc1ccccc1-c1ncc2c(n1)OCCN(Cc1ccc(F)cc1F)C2=O,35µM*
Cn1nnnc1C1CCCN(C(=O)c2ccccc2)C1 (stereo unspecified),i
Cn1cc(-c2cc(=O)c3ccnc(-c4cccc5[nH]ccc45)c3o2)cn1,i

# Screening results: PubChem BioAssay, National Center for Advancing Translational Sciences (NCATS)
